Assay outcomes as filed in PubChem.
EBNA-1 inh = EBNA-1 DNA-binding inhibitors, primary screen, biochemical, fluorescence polarization | AID 1950, 2009 | 300,000 compounds, 0.34% hits | inhibition, % at 14.8 µM; in the data active = inhibition above about 28%
Rpn11 inh = Rpn11 (PSMD14) deubiquitinase inhibitors, primary screen, biochemical, fluorescence polarization, uHTS. 26S proteasome non-ATPase regulatory subunit 14 (Homo sapiens), O00487. human 26S proteasome, Ub4-pepOG fluorescence polarization; 20S core pre-blocked with epoxomicin. inhibition, % at 20 µM. 360,000 compounds, 0.59% hits;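 active = inhibition at 20 µM, scaled to each plate's controls, above about 33%, limit read from the data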
Target sequence (O00487 whole entry, looked up): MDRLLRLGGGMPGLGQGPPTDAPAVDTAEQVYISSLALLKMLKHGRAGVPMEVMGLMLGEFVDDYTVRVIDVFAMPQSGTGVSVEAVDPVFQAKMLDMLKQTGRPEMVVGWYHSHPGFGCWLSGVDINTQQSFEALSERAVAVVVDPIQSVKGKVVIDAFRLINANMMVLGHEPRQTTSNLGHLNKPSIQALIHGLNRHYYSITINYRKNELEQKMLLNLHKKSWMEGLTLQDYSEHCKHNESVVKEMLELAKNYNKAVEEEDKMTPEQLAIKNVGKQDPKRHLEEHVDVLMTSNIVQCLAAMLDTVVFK
NR3A LBD binder = binders of NR3A ligand-binding domain, primary screen, biophysical, differential scanning fluorimetry, uHTS | 340,000 compounds, 2.5% hits | Tm shift relative to glycine control, % at 25 µM | Glutamate receptor ionotropic, NMDA 3A (GRIN3A) ligand-binding domain | NR3A LBD differential scanning fluorimetry, Tm shift; 0% = protein alone, 100% = glycine-bound protein | AID 1259313, 2017;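 active = melting temperature shift of at least 10% of the positive control shift, at one fixed dose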
ZTA DNA inh = blocks Epstein-Barr virus ZTA, an EBNA-1 counter-screen | inhibition, % at 11 µM | P03206 | ZTA-DNA binding, fluorescence polarization | 320,000 compounds, 0.15% hits; in the data active = inhibition above about 33%
Target sequence (P03206 whole entry, looked up): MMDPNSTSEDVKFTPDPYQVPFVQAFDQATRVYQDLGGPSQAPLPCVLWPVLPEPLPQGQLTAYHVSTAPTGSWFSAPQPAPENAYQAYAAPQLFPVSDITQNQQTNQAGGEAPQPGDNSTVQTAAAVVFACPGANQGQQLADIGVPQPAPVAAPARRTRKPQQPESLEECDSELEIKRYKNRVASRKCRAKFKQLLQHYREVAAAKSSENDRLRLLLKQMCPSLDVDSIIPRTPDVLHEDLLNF
dFosB act-1 = activators of delta FosB homodimer, primary screen, biochemical, fluorescence polarization, TAMRA-CDK5 oligo, single point | Protein FosB (Mus musculus), P13346 | purified delta FosB; percent of positive-control signal above neutral wells | activation, % at 25 µM | 340,000 compounds, 0.99% hits;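 active = mean activation above about 17%, with every replicate also reaching it, limit read from the data, passing the limit was not always enough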
TPT1 inhibitor = Candida albicans TPT1 enzyme inhibitors, primary screen, biochemical, fluorescence polarization; tRNA 2'-phosphotransferase TPT1 (Candida albicans SC5314); recombinant caTPT1, FP RNA substrate dephosphorylation; inhibition, % at 5 µM; 300,000 compounds, 0.81% hits;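 active = inhibition above the mean of all tested compounds plus 3 SD, set per screening campaign, cut at about 24% in these data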;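 also: plate controls were DMSO alone for no effect and ferristatin control at 100 nM for full effect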
dFosB act-2 = activators of mouse delta FosB DNA binding, confirmation, biochemical, fluorescence polarization, TAMRA-CDK5 oligo, cherry-picked samples | purified delta FosB; normalised: neutral wells 0, positive control 100 | AID 588690, 2011 | activation, % at 24.9 µM | 2,400 tested, under 10 active | shares compounds with dFosB act-1;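 active = highest replicate activation at or above 34% and every replicate reaching that threshold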;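 also: higher polarization means more probe DNA bound by delta FosB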
* marks the source's active call; other numbers are inactive results; . = no result given. Hits are enriched below; roughly 4.5% of the tested compounds scored in any of these assays.

SMILES	EBNA-1 inh	Rpn11 inh	NR3A LBD binder	ZTA DNA inh	dFosB act-1	TPT1 inhibitor	dFosB act-2
O=C1NC(c2ccccn2)Nc2sc3c(c21)CCC3 (stereo unspecified)	-10	-5	-1	-11	-16	-8	.
COc1ccccc1NS(=O)(=O)c1cccc(NC(=O)c2nc3nc(C)cc(C)n3n2)c1	0	-1	-1	16	-24	-5	.
COc1ccc(OC)c(/C=N/NC(=O)c2[nH]nc3c2CCc2ccccc2-3)c1	15	1	10	-7	23*	-1	0
O=C(Nc1ccc(CN2CCCCC2)cc1)c1sc2ccccc2c1Cl	-7	1	-3	0	-12	-2	.
O=C1/C(=C/c2ccccc2)CCCc2ccccc21	-23	-3	6	6	5	2	.
O=C(COc1ccc2ccccc2c1)NC1=NCCS1	1	-1	3	4	54*	-3	7
CCOC(=O)N1CCN(C(=O)Cn2nc(C)n3nc(-c4ccc(OC)cc4)cc3c2=O)CC1	-3	-4	1	-16	-3	-3	.
CC(C)OC(=O)c1cc(C(=O)c2cc(Br)ccc2O)coc1=N	-11	20	-2	-14	-14	5	.
COc1cccc(CNC23CC4CC(CC(C4)C2)C3)c1OCc1ccccc1	-1	-4	-2	13	8	0	.
O=C(c1cc2ccccc2o1)N1CCN(S(=O)(=O)c2ccc(F)c(F)c2F)CC1	.	0	0	5	33*	.	-1
COc1ccc(OCCSc2nnc(CCNC(=O)c3ccc(Cl)c(Cl)c3)n2C)cc1	5	-61	-6	-5	-1	-4	.
CCCCCCN1C[C@@H](O)[C@H](n2cc(C3CC3)nn2)C[C@@H]1c1ccccc1	.	1	.	.	.	.	.
CC(=O)c1sc(NC(=O)c2ccc(F)cc2)nc1-c1ccccc1	8	0	-4	9	25*	-3	7
O=c1[nH]c2cc3c(cc2cc1C(c1nnnn1Cc1ccccc1)N1CCN2CCCC2C1)OCCO3 (stereo unspecified)	-8	27	1	13	22*	12	-12
Cc1cc(C)cc(OCC(=O)Nc2ccc(-n3cnnn3)cc2)c1	.	3	-9	-10	34*	.	6
CCOc1cc(/C=N\Nc2nc(Nc3ccccc3)nc(N3CCOCC3)n2)ccc1OC(=O)c1ccco1	-3	4	5	-8	48*	-1	-2
CCOC(=O)c1c(C)[nH]c(C(=O)OCC(=O)Nc2cc(C)c(Cl)cc2OC)c1C	-9	10	-2	-17	45*	-6	1
O=C(Nc1ccc(Oc2ccccc2)cc1)c1ccc(Cn2c(=O)[nH]c3ccsc3c2=O)cc1	13	1	-2	2	62*	0	7
Cc1ccc(C)c(Cn2c3ccccc3c3cnn(CC(=O)NCc4ccccn4)c(=O)c32)c1	-12	3	0	10	21*	4	1
Cc1ccc(/C=N/NC(=O)c2ccccc2OCc2cccc(Br)c2)o1	-16	0	-3	8	-8	-1	.
COc1ccc(/C=C/C(=O)Nc2c(C)nn(C)c2C)cc1COc1ccc(Cl)cc1Br	14	1	-2	21	131*	0	-7
C/C(=N\NC(=O)c1c(Cl)c(C)nn1C)c1ccc(NC(=O)COc2ccc(Cl)cc2C)cc1	0	-2	-22	5	33*	-5	2
O=C(CCS(=O)(=O)Cc1ccccc1F)NCc1ccccc1Cl	1	-6	-1	16	18*	-1	-2
Cn1c(C(=O)c2ccncc2)cc2ccccc21	-4	3	-5	5	-1	-3	.
COc1ccccc1CNC(=O)COC(=O)CSc1ccc(C)c(C)c1	.	-5	-2	.	-13	.	.
SMILES	EBNA-1 inh	Rpn11 inh	NR3A LBD binder	ZTA DNA inh	dFosB act-1	TPT1 inhibitor	dFosB act-2
Cc1cc(=O)oc2cc(NC(=O)CCOc3ccccc3)ccc12	11	7	0	-5	21*	1	2
CC1CCCCN1C(=O)COC(=O)c1cccc(NS(=O)(=O)c2ccccc2)c1 (stereo unspecified)	0	1	0	-10	-5	-5	.
N#CC1=C(SCC(=O)Nc2cccc3cccnc23)NC(=O)C(C#N)C12CCCCC2 (stereo unspecified)	5	0	5	11	-5	-4	.
COc1ccccc1NC(=O)CN1CCN(CC(=O)Nc2ccc(Cl)c(C(F)(F)F)c2)CC1	.	1	-5	.	-4	.	.
CN(C)CCCN(C(=O)c1ccc(S(=O)(=O)N(C)C2CCCCC2)cc1)c1nc2ccc(Br)cc2s1	0	-2	0	12	22*	2	0
Cc1cccc(NC(=O)C2(C)CC3c4ccccc4C2c2ccccc23)c1 (stereo unspecified)	8	-5	-1	-17	29*	-6	5
Cc1ccc(-c2nc(CN(C)Cc3ccc4nccnc4c3)c(C)o2)s1	-3	1	-1	4	-8	3	.
CS(=O)(=O)N(CC(=O)N/N=C/c1cc2c(cc1Br)OCO2)c1ccccc1Br	-4	0	-11	-6	27*	-1	7
Cc1ccc(Cn2nc(C)c(NC(=O)CSc3n[nH]c(C)c3[N+](=O)[O-])c2C)cc1	6	-2	3	4	30*	1	0
O=C(CN1CCCCC1)Nc1c2c(nc3ccccc13)N(c1ccccc1)CC2	25	2	1	3	56*	3	-1
COc1cc2c(cc1OC)C(C)N(C(=O)c1cc3c(=O)oc4ccc(C)cc4c3s1)CC2 (stereo unspecified)	-4	0	0	5	41*	-1	4
COc1ccc(CC(=O)OCC(=O)Nc2ccc(Br)cc2)cc1	-7	-2	-26	5	-8	4	.
COc1ccccc1NC(=O)COc1cccc2c1CCNC2=O	2	1	1	-5	-9	1	.
C/C(=N/NC(=O)c1ccc2c(c1)OCO2)c1ccc(NC(=O)C(F)(F)F)cc1	-4	1	-8	-19	28*	-1	1
O=C(Cc1cccc([N+](=O)[O-])c1)Nc1ccccc1	.	2	.	.	.	.	.
COc1ccc(C)cc1S(=O)(=O)N(CC(=O)N1CCOCC1)c1cc(C)cc(C)c1	7	2	2	17	1	-4	.
